The subject of this experiment is HepG2. Briefly: GSK_TCMDC: Percent inhibition of human HepG2 cell line. Test compounds present at 10uM. It counts as functional.
As usually defined, the Inhibition is how much of the control response was suppressed. A low value points to a weak effect. Consider `CCCN(CC1CC1)c1nc(C)nc2c(-c3ccccc3)cc(C)cc12`, for which the Inhibition was 72%.

In turn, `CC(NC(=O)c1ccc(O)c(-c2ccc(Cl)c(Cl)c2)c1)C(=O)NCCN1CCOCC1` (stereo not drawn) displayed an Inhibition of 2%. On to `Nc1ccc(-c2ccc3ccnc(N)c3c2)cc1`, for which the Inhibition turned out to be 38%.
